Screening data from PubChem BioAssay.
IL-1B inflam inh: inflammasome signaling inhibition, IL-1 beta readout; 4.7% of 360,000 active; AID 743279; THP-1 LPS/ATP IL-1B secretion, AlphaLISA, 16 h; active compounds read low; activity change, % at 57.5 µM; in the data active = activity change below about -50%; inconclusive = mostly about -30% to -49%
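THP-1 cells pretreated 1 hr with compounds (up to 57.5 uM final), then stimulated with LPS (250 ng/mL final) plus ATP (1.25 mM final); secreted IL-1B measured by AlphaLISA after 16 hr, decreased signal indicating inhibition.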
TDP1 cell noCPT: qHTS for Inhibitors of human tyrosyl-DNA phosphodiesterase 1 (TDP1): qHTS in cells in absence of CPT. DT40 Tdp1-/- hTDP1 cells, no CPT, ATP luminescence, 48 h. Potency, µM (top dose mostly 46.2 µM), actives largely listed as inhibitors. 15% of 420,000 active. AID 686978, 2013; also: nearly all actives have a fitted effect of over 55% in size
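Growth of hTDP1-complemented DT40 Tdp1-knockout cells is measured by ATP luminescence after at least 48 hr compound exposure at 37 °C, with DMSO substituting for the 20 nM CPT used in the parallel screen.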
TDP1 cell CPT: growth inhibition of DT40 Tdp1-/-;hTDP1 cells with camptothecin (screen for TDP1 inhibitors); AID 686979; Potency, µM (top dose mostly 46.2 µM), actives largely listed as inhibitors; 12% of 420,000 active; chicken DT40 Tdp1-/-;hTDP1 cells + 20 nM CPT, ATP luminescence, 48 h; also: nearly all actives have a fitted effect of over 55% in size
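Chicken DT40 Tdp1-/- cells complemented with human TDP1, 400 cells/well, exposed to compounds plus 20 nM camptothecin for at least 48 h at 37 C; viability read as ATP content by CellTiter-Glo luminescence.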
HT1080 IDH1KD tx: kills HT-1080 cells with IDH1 knockdown. HT-1080 IDH1 knockdown viability, ATP luminescence, 48 h. Potency, µM (top dose mostly 46.1 µM), most hits filed as cytotoxic. 2% of 360,000 active
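HT-1080-IDH1KD cells (IDH1 knocked down), 750/well in RPMI with 5% FBS, treated with compound 48 h at 37 degrees C. Viability by CellTiter-Glo luminescence, normalised to DMSO and no-cell wells; concentration-response curves classed.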
12-LOX inh: blocks human arachidonate 12S-lipoxygenase. P18054. purified 12hLO, xylenol orange hydroperoxide absorbance. Potency, µM (doses to about 108 µM), usual class: inhibitors. 1.1% of 580,000 active
Target sequence (P18054 whole entry, looked up): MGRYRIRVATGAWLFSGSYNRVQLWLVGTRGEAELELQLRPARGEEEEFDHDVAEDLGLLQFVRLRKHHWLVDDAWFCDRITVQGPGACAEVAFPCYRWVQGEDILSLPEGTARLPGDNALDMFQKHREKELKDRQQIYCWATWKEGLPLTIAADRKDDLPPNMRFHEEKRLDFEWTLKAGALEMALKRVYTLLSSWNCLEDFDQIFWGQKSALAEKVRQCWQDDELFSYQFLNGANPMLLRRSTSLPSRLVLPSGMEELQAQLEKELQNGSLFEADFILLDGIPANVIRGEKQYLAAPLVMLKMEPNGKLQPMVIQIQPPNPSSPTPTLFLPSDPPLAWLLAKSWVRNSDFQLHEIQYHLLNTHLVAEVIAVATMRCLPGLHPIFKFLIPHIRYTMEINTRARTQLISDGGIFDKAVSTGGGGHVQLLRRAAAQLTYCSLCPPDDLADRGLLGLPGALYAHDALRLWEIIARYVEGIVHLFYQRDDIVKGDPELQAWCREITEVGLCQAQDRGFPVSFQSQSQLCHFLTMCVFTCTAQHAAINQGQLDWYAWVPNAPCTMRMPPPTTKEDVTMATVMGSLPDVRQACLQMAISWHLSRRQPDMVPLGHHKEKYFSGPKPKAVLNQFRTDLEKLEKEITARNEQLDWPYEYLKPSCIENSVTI
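Hydroperoxide product was detected by ferrous iron/xylenol orange as the 573 to 405 nm absorbance ratio. Arachidonic acid at 40 uM (final) was turned over for 30 min at room temperature by 150 nM human 12hLO, pH 7.0 Hepes buffer, after 15 min compound preincubation.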
HT1080-NT tox: kills 2HG-producing HT-1080-NT fibrosarcoma cells; HT-1080-NT fibrosarcoma viability, CellTiter-Glo ATP luminescence, 48 h; Potency, µM (titrated, usually from 46.1 µM), actives largely listed as cytotoxic; 1.6% of 360,000 active; AID 686970;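 also: NT is the 2HG producing partner of a matched IDH1 knockdown line; nearly all actives have a fitted effect of over 55% in size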
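HT-1080-NT; 750 cells/well; 5% FBS RPMI; 48 h compound, 37 degrees C; CellTiter-Glo luminescence; curve fitting and curve-class assignment.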
A number is an active result; . = inactive; ? = inconclusive; / = no result shown. The entries come from a sample that favours hits as a whole. Unless noted, calls follow the shape of the dose curve; as a rule, active = well fitted curve in the direction sought with a large enough effect; inconclusive = small, poorly fitted or top-dose-only effect, or another doubt; inactive = no such curve, though single readings can be large; an effect the other way counts as inactive or inconclusive.

SMILES	IL-1B inflam inh	TDP1 cell noCPT	TDP1 cell CPT	HT1080 IDH1KD tx	12-LOX inh	HT1080-NT tox
N#Cc1ccc(C23CC4(C2)[C@H](CN(P(=O)(c2ccccc2)c2ccccc2)[C@@H]4c2ccccc2)C3c2ccc(Cl)nc2)cc1 (stereo partly drawn)	?	?	23µM	.	/	?
CCOc1ccccc1NC(=O)c1cc(S(=O)(=O)NC2CCCC2)ccc1F	/	?	.	/	.	/
Cc1cc2ccccc2n1CCNC(=O)c1ccc2ccccc2c1	/	/	/	/	.	/
Cc1ccc(NC(=S)NC(=O)C2CCCC2)cc1C	.	?	?	.	?	.
CCOc1ccc(CN(C)CC(=O)NCc2ccc(F)cc2)cc1	.	21µM	?	.	.	.
CCCCCN=Cc1c(C)[nH]n(-c2nc3ccccc3s2)c1=O	.	4.6µM	2.1µM	5µM	.	11µM
CCOC(=O)[C@H]1[C@H]2COc3ccc(OC)cc3[C@@H]2N2C(=O)c3cc(OC)c(OC)cc3NC(=O)[C@@]12C	-54.6	.	.	.	.	.
Cc1ccc(-c2ccc(/C=C(\C#N)c3nc4ccccc4[nH]3)o2)c(Br)c1	/	/	/	/	.	/
CN(CCOc1ccc(Cl)cc1)C(=O)C1CCN(C(=O)c2ccc(Cl)cc2)CC1	-60.6	?	?	.	.	.
Cc1cc(Cl)ccc1OCC(O)CNCCc1ccc(S(N)(=O)=O)cc1 (stereo not drawn)	.	15µM	?	.	.	.
COc1ccc2cc3cc(C(=O)N4CCN(Cc5ccc6c(c5)OCO6)CC4)oc3nc2c1	-65	?	?	?	.	.
N#Cc1cccc(C(=O)N2CCc3c(n(Cc4ccccc4)n(-c4ccccc4)c3=O)C2)c1	/	/	/	/	.	/
S=C(NN=C(C1CC1)C1CC1)Nc1ccccc1	.	?	20.6µM	.	?	.
Cn1c(=O)c2cc(NC(=O)CCc3cccnc3)ccc2n1Cc1cccc(C(F)(F)F)c1	.	18µM	?	.	.	.
N#CC1=C(N)Oc2cc(N)ccc2C1c1cccc(Br)c1 (stereo not drawn)	.	1.5µM	2.9µM	?	?	?
O=S(=O)(c1cccc2c(I)cccc12)N1CCCNCC1	/	8.2µM	13µM	/	.	/
CCCS(=O)(=O)NC(C)C(=O)O (stereo not drawn)	/	/	/	/	.	/
CCN(Cc1cccs1)C(=O)/C=C/c1cccnc1	/	/	/	/	.	/
O=C(NCc1ccco1)NC1CC(=O)N(CCCc2ccccc2)C1 (stereo not drawn)	/	/	/	/	.	/
O=S(=O)(NCC1CCCO1)c1ccc(-c2ccc(S(=O)(=O)NCC3CCCO3)cc2)cc1 (stereo not drawn)	.	1.8µM	0.65µM	.	.	.
COc1cccc(C(C(=O)NC2CCCCC2)N(C(=O)c2ccco2)c2ccccc2OC)c1 (stereo not drawn)	.	11.6µM	?	.	.	.
CC12CC3CC(C)(C1)CC(NCc1cccnc1)(C3)C2	/	/	/	/	.	/
CC(C)CN(C)C(=O)c1ccccc1-c1ncc(-c2ccccc2F)o1	/	/	/	/	.	/
Cc1cccc(OCC(=O)Nc2ccc3c(c2)N(C)C(=O)c2ccccc2S3)c1	/	10µM	10µM	/	.	/
CCOC(=O)c1ccc(N2C(=O)c3[nH]nc(-c4ccc(C)cc4)c3C2c2ccc(O)cc2)cc1 (stereo not drawn)	/	?	?	/	.	/
SMILES	IL-1B inflam inh	TDP1 cell noCPT	TDP1 cell CPT	HT1080 IDH1KD tx	12-LOX inh	HT1080-NT tox
CC(C)c1ccc(-c2nonc2NC(=O)c2cc(=O)c3ccccc3o2)cc1	/	/	/	/	.	/
Cc1ccc(C)c(N2CCN(C(=O)C3CCN(c4nc5ccc(C)cc5[nH]4)CC3)CC2)c1	/	2.3µM	4.1µM	/	?	/
COc1ccc(CN(C(=O)COc2ccccc2)c2ccccc2C(=O)O)cc1	.	.	.	.	.	.
CC(OC(=O)c1ccc2c(c1)NC(=O)CS2)C(=O)c1ccc(F)cc1 (stereo not drawn)	-56	.	.	.	.	.
Cn1cc(S(=O)(=O)N2CCc3ccccc32)cc1C(=O)NC(C)(C)C	.	2.59µM	3.26µM	.	?	?
O=C(O)c1sccc1-c1ccccc1	/	/	/	/	.	/
